L3MBTL1 inh: qHTS Assay for the Inhibitors of L3MBTL1 | Lethal(3)malignant brain tumor-like protein 1 (Homo sapiens), Q9Y468 | AlphaScreen L3MBTL1–H3K9me1 peptide binding | Potency, µM (titrated, usually from 57.1 µM), without a hit: at the top dose activity, negative = inhibition, usual class: inhibitors | hit rate 0.66% among 230,000 | AID 485360, 2010; also: % is scaled to controls: 0 for no effect and ±100 for the full control effect; nearly all actives have a fitted effect of over 60% in size
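AlphaScreen assay: L3MBTL1 (50 nM final) was preincubated 30 min at room temperature with biotinylated H3(1-15)K9me1 peptide (75 nM final), then 30 min with library compounds; streptavidin donor and nickel chelate acceptor beads (10 ug/mL final) added, 30 min dark.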
HP1b binding inh: HTS for Inhibitors of HP1-beta Chromodomain Interactions with Methylated Histone Tails | AID 540317, 2011 | Potency, µM (titrated, usually from 114 µM), for the others: top-dose activity change, negative = inhibition, most hits filed as inhibitors | AlphaScreen HP1-beta / biotin-H3K9me3 peptide binding | Chromobox protein homolog 1 (Homo sapiens), P83916 | hit rate 0.56% among 390,000; also: nearly all actives have a fitted effect of over 70% in size
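Compound inhibition of the preformed complex between 50 nM HP1-beta and 50 nM biotinylated H3K9me3 peptide was read by AlphaScreen. Buffer was PBS pH 7.4 with 0.01% Tween-20. Incubations ran 30 min at room temperature, with 10 ug/mL donor/acceptor beads.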
G9a inh: qHTS Assay for Inhibitors of Histone Lysine Methyltransferase G9a; Histone-lysine N-methyltransferase EHMT2 (Homo sapiens), Q96KQ7; G9a H3K9 monomethylation, AlphaScreen, 2 h; Potency, µM (titrated, usually from 102 µM), inactives show at the highest dose activity, negative = inhibition, usual class: inhibitors; hit rate 8.8% among 350,000; AID 504332, 2011; also: % is scaled to controls: 0 for no effect and ±100 for the full control effect; nearly all actives have a fitted effect of over 75% in size
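Enzyme 20 nM + cpd, 15 min RT; add b-H3K9 pep 500 nM / SAM 20 uM; 2 h RT; anti-H3K9me1 Ab 0.5 ug/mL + SA donor / anti-rabbit acceptor beads 20 ug/mL each, 10 min; AlphaScreen read.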
Sfp inh: qHTS Assay for Inhibitors of Bacillus subtilis Sfp phosphopantetheinyl transferase (PPTase); Biochemical Sfp PPTase activity, qHTS; Potency, µM, for inactives: largest response in the series, negative = inhibition, most hits filed as inhibitors; hit rate 3.5% among 310,000;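 also: the enzyme is Sfp with the accession as filed and its product quenches rhodamine fluorescence; 0% = enzyme reaction without inhibitor and -100% = no enzyme wells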
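Fluorescence-quenching assay with 15 nM Sfp, 5 uM rhodamine-CoA and 12.5 uM BHQ-2-labelled ybbR peptide in pH 7.6 Hepes/MgCl2 buffer. Enzyme was pre-incubated with compound for 15 min at room temperature. Rate was taken from the 30-min fluorescence change (525/598 nm).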
JMJD2A Tudor: qHTS Assay for Inhibitors of JMJD2A-Tudor Domain. Potency, µM (highest dose often 114 µM), inactives show at the top dose activity change, negative = inhibition, usual class: inhibitors. Lysine-specific demethylase 4A (Homo sapiens), O75164. AlphaScreen JMJD2A-Tudor / H3K4me3 peptide binding. hit rate 4.4% among 390,000. AID 504339, 2011; also: % is scaled to controls: 0 for no effect and ±100 for the full control effect; nearly all actives have a fitted effect of over 50% in size
Target sequence (O75164 whole entry, looked up, the tested form may be a part): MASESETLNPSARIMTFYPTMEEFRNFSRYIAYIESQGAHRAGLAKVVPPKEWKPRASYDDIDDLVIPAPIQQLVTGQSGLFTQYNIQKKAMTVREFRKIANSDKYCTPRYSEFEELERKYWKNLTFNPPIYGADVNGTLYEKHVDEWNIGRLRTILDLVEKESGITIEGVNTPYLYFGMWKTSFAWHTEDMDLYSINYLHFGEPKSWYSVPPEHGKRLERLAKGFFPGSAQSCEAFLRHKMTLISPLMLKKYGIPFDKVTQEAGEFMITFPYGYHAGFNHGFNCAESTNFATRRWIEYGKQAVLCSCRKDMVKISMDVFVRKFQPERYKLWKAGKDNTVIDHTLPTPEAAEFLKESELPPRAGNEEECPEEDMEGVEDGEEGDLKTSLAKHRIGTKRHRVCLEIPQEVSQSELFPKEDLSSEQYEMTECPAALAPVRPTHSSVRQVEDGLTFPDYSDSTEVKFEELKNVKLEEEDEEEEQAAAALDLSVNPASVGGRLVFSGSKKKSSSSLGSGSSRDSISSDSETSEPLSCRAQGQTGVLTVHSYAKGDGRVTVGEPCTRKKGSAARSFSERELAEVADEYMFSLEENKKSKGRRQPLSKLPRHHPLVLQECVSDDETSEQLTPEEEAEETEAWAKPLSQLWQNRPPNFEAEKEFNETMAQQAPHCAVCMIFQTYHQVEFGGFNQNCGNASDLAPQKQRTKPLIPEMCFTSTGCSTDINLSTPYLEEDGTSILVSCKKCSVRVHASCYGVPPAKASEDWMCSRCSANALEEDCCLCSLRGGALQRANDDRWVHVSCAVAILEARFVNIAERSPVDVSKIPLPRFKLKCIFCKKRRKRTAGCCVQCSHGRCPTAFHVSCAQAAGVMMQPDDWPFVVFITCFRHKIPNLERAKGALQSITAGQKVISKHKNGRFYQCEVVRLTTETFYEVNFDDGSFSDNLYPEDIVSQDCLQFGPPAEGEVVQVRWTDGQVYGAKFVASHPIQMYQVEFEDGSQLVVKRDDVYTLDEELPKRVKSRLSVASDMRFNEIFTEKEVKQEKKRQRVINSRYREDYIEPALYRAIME
BAZ2B inh: qHTS Assay for Inhibitors of BAZ2B | Bromodomain adjacent to zinc finger domain protein 2B (Homo sapiens), Q9UIF8 | AlphaScreen BAZ2B-H3K14Ac peptide displacement | Potency, µM (series often up to 114 µM), inactives show at the highest dose activity change, negative = inhibition, hits mostly inhibitors | hit rate 4.4% among 360,000 | AID 504333, 2011; also: % is scaled to controls: 0 for no effect and ±100 for the full control effect; nearly all actives have a fitted effect of over 60% in size
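AlphaScreen displacement of biotin-H3(5-23)K14Ac peptide (50 nM final) from BAZ2B (50 nM final) in PBS pH 7.4, 0.01% Tween-20; complex preformed 30 min RT, then compounds (top 110 uM) 30 min RT, beads 20 min dark.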
Numbers without * were called inactive; ? = inconclusive; / = not tested or not shown; ! = a repeat was not active; [ ] = remark or other dose. Shown are actives, neighbours in structure and some others; about 12% of the full set was active somewhere. Calls follow the shape of the dose curve; as a rule, active = well fitted curve in the direction sought with a large enough effect; inconclusive = small, poorly fitted or top-dose-only effect, or another doubt; inactive = no such curve, though single readings can be large; an effect the other way counts as inactive or inconclusive. Potency is read from the fitted curve at half-maximal effect.

SMILES	L3MBTL1 inh	HP1b binding inh	G9a inh	Sfp inh	JMJD2A Tudor	BAZ2B inh
COCCn1c(C)cc(C(=O)COC(=O)c2ccc([N+](=O)[O-])o2)c1C	-17%	4%	79µM*	4%	?	45µM*
CN(N=Nc1ccc([N+](=O)[O-])cc1)c1ccccc1	-24%	-7%	?	-9%	-45%	?
O=C(Nc1c(C(=O)N2CCN(c3ccc(F)cc3)CC2)oc2ccccc12)c1c(F)cccc1F	/	-12%	?	/	-33%	-16%[57.1 µM]
O=C(O)/C=C/C(=O)N1CCN(c2ccc(F)cc2)CC1	-2%	-13%	50µM*	-6%	-73%	-25%
Cc1ccc(C(=O)CCC(=O)Nc2ncccc2O)cc1	-13%	6%	-47%	/	?	79µM*
O=C(c1cc2c(s1)-c1ccccc1OC2)N1CCN(c2ccccc2)CC1	/	21%	1.1µM*!	-7%	-13%	4%
CN(C)c1ccc(C(CNC(=O)c2ccccc2)N2CCc3ccccc32)cc1 (stereo not drawn)	/	?	13µM*	/	13µM*	11µM*
COC(=O)c1[nH]c2ccc(C)cc2c1NC(=O)CN1CCc2cc(OC)c(OC)cc2C1	-7%	16%	50µM*	-3%	-26%	?
COCCCN1C(=O)C(=O)/C(=C(/O)c2ccc(S(=O)(=O)N3CCCCC3)cc2)C1c1ccc(O)c(OC)c1 (stereo not drawn)	/	18%	?	-2%	-23%	?
CCOCC(=O)Nc1cc(S(=O)(=O)N2CCOCC2)ccc1N1CCCCC1	/	?	7.1µM*	11µM*	89µM*	?
CN(C)CCN(Cc1ccco1)C(=O)c1oc2ccccc2c1NC(=O)c1cccc(F)c1	/	20%	-40%[59 µM]	/	?	5%[57.1 µM]
Cc1nccn1CC(O)COc1ccccc1 (stereo not drawn)	-17%	17%	6%[59 µM]	14%	-4%	4%
c1ccc2c(c1)CC/C2=N/Nc1nc2ccccc2[nH]1	-22%	9%	5%	35µM*	-29%	?
CCOC(=O)c1cccc(NC(=O)c2cc3c(=O)n(Cc4cccnc4)ccc3nc2C)c1	/	103%	9%[59 µM]	/	-14%	2%
Cc1ccc(C)c(N/C(N)=N/c2nc(C)cc(C)n2)c1	-6%	31%	29%[0.501 µM]	-9%	-4%	-33%
Cc1cc2c(s1)c1cnn(Cc3ccc(Cl)c(F)c3)c(=O)c1n2C	/	/	/	/	-25%	/
CCN(CC)CCN1C(=O)C(=O)/C(=C(/O)c2ccncc2)C1c1ccccc1F (stereo not drawn)	-1%	14%	79µM*	-15%	-19%	2%
O=C(/C=C/c1ccc(Br)cc1)NC(=O)c1ccccc1O	-24%	-8%	?	0%	-11%[57.1 µM]	?
Cc1ccccc1CN1c2ccccc2S(=O)(=O)c2ccccc21	/	-17%	-5%[59 µM]	/	-21%	-11%
CCOc1ccccc1C(=O)NCC(=O)N(C)Cc1cccnc1	/	14%	40µM*	17%	-5%	-5%
Cc1cc(NS(=O)(=O)c2ccc(NC(=O)/C=C/c3ccc(C)o3)cc2)nc(C)n1	-23%	-26%	8.9µM*	3.5µM*	22µM*	-28%
COC(=O)c1ccc(NC(=S)NC(=O)c2cccnc2)cc1	-2%	19%	/	89µM*	-3%	-13%
Nc1nc(SCC(=O)N2N=C3/C(=C\c4ccco4)CCCC3C2c2ccco2)n[nH]1 (stereo not drawn)	/	-10%	/	/	?	/
O=C(CSc1nccn1-c1ccc(F)cc1)Nc1nc2ccccc2s1	/	3%[57 µM]	-5%[59 µM]	/	-10%	-7%
Cc1ccc(CNC(=O)NC2COc3ccccc3C2)cc1 (stereo not drawn)	/	26%[57 µM]	6%[59 µM]	/	0%	3%
SMILES	L3MBTL1 inh	HP1b binding inh	G9a inh	Sfp inh	JMJD2A Tudor	BAZ2B inh
CNC[C@H](CC1CCCCC1)NC[C@H](Cc1ccccc1)NCCC12CC3CC(CC(C3)C1)C2	-1%	20%	45µM*	45µM*	-36%	?
COc1ccc(OC)c(C2C(C(=O)Nc3ccc(C)cc3)=C(C)Nc3nnnn32)c1 (stereo not drawn)	/	25%	-4%[59 µM]	/	-12%	-5%
COc1ccc(-c2cn3ccccc3n2)cc1	-12%	16%	2%	12%	-26%	-14%
Cc1nc2sc3c(c2c(=O)o1)CCCC3	0%	15%	45µM*	40µM*	-24%	-31%
Cc1c(C(=O)N(Cc2ccc(N(C)C)cc2)CC2CCCO2)oc2ccc(Cl)cc12 (stereo not drawn)	/	?	11µM*	/	13µM*	10µM*
COc1cc(/C=C2\SC(=O)N(Cc3ccc(Cl)cc3)C2=O)cc([N+](=O)[O-])c1O	?	13µM*	-116%[59 µM]	-19%	8.9µM*	16µM*
N#Cc1nc(COc2ccccc2Cl)oc1N1CCCCCC1	-3%	?	-5%[59 µM]	-2%	-21%	?
O=c1cc(O)n(-c2ccc(Cl)cc2)c(=S)[nH]1	/	41%	10µM*	50µM*	-16%	-2%
CCOc1ccc(-n2c(N)c(C(=O)NCc3ccco3)sc2=S)cc1	-1%	-59%	?	13µM*	-32%	-39%
Cc1ccc(-n2c(O)c(/C=N/c3ncn[nH]3)c3ccccc3c2=O)cc1	-18%	8%	15%[12.7 µM]	14%	-21%	?
Cc1ccc2sc(N(CCCN(C)C)C(=O)c3ccc(S(=O)(=O)N(C)Cc4ccccc4)cc3)nc2c1C	-20%	?	10µM*	/	?	3%

Source: PubChem BioAssay
